# Screens as filed in PubChem BioAssay.
# Most compounds without a hit are left out; they make up all but 2.3% or so of the library.
# CHO-K1 Ca antag: counter-screen for M1 antagonists: effect in parental CHO-K1 cells | ATP-induced calcium, Fluo-8 fluorescence | inhibition, % at 3 µM | 0.6% of 360,000 active;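 active = inhibition above a per-plate cutoff, the plate's mean sample inhibition plus 3 SD, cut at about 24% in these data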;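 note: 0% = DMSO plus EC80 ATP and 100% = DMSO alone without ATP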
# M1 ag: activates human CHRM1 receptor; P11229; CHO-K1 hM1, Fluo-8 calcium fluorescence, agonist mode; 0% DMSO, 100% acetylcholine EC100; activation, % at 3 µM; 0.33% of 360,000 active;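 active = activation above the run's mean compound activation plus 3 SD, cut at about 16% in these data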;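 note: peak over basal fluorescence ratio within a 140 s kinetic read after compound addition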
# Target sequence (P11229 whole entry, looked up): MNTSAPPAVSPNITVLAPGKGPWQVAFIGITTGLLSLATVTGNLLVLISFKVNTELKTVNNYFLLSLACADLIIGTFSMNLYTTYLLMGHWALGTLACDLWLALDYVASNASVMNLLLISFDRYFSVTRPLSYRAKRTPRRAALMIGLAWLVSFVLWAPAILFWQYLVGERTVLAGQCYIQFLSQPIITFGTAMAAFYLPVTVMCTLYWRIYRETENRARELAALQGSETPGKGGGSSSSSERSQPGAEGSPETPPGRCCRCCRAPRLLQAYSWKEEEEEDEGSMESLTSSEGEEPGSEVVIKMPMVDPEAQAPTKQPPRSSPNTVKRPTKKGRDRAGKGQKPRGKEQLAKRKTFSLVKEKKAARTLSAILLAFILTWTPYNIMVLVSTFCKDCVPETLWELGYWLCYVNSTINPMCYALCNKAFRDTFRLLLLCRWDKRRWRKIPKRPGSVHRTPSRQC
# CHO-K1 Ca ag: counter-screen for M1 agonists: effect in parental CHO-K1 cells; Fluo-8 calcium fluorescence; scaled to maximal ATP response, vehicle zero; activation, % at 3 µM; 0.48% of 360,000 active; in the data active = activation above about 15%;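 note: untransfected CHO-K1 host cells lacking M1 receptor as counterscreen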
# CHRM1 PAM: potentiates human M1 receptor response to acetylcholine; P11229; CHO-K1 hM1, Fluo-8 calcium fluorescence, ACh EC20; 0% = ACh EC20, 100% = maximal ACh; activation, % at 3 µM; 0.088% of 360,000 active; AID 588819; in the data active = activation above about 19%, passing the limit was not always enough
# CHO-K1 Ca PAM: nonselective activator or artifact in parental CHO-K1 calcium assay | ATP EC20, Fluo-8 calcium fluorescence; 0% at ATP EC20, 100% at ATP max | activation, % at 3 µM | 0.02% of 360,000 active | AID 602247;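 active = activation above the run cutoff, the mean activation of all test compounds plus 3 SD, cut at about 40% in these data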;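 note: peak over basal fluorescence ratio in a 140 s read after ATP addition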
# M1 antag: blocks human M1 muscarinic receptor. P11229. CHO-K1 hM1, Fluo-8 calcium fluorescence, ACh EC80 antagonist. inhibition, % at 3 µM. 1.3% of 360,000 active;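 active = percent inhibition above its own plate's cutoff, namely the mean of that plate's compound wells plus 3 SD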;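 note: peak over basal fluorescence ratio during 140 s after agonist addition; 0% = ACh EC80 plus DMSO and 100% = DMSO alone without agonist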
# * = called active by the depositor; . = no result shown.
SMILES,CHO-K1 Ca antag,M1 ag,CHO-K1 Ca ag,CHRM1 PAM,CHO-K1 Ca PAM,M1 antag
Cc1ccc(OC(=O)CCS(=O)(=O)c2ccc(C)cc2)cc1,-9,-2,0,25*,2,-27
COCCNC(=O)CN1C(=O)NC2(CCCc3ccccc32)C1=O (stereo not given),2,0,0,4,13,67*
COc1ccc(CCn2nnnc2CN2CCN(C(=O)c3ccco3)CC2)cc1OC,24*,-10,14,9,-15,-5
CCCCn1c(CN2CCN(C)CC2)nc2ccccc21,-5,-7,0,-26,21,31*
CC(C)(C)NC(=O)C(c1ccc(F)cc1)N(CCc1ccccc1)C(=O)c1ccn[nH]1 (stereo not given),9,-7,15*,-8,2,12
CC1CCN(CCCCOc2ccccc2[N+](=O)[O-])CC1,-30,-15,1,-5,20,-3
CC(=O)Nc1ccc(OCC(=O)Nc2ccc(Cl)c(S(=O)(=O)N3CCOCC3)c2)cc1,12,4,11,-26,-8,37*
NC(=S)N=Nc1c(O)n(Cc2ccccc2)c2ccccc12,-1,-5,2,8,25,-5
CCOc1cc(CNn2cnnc2)cc(Br)c1OCC(=O)NC1CCCCC1,29*,-2,0,3,-9,9
Cn1c2ccccc2c2cc(C(=O)N3CCN(CCO)CC3)sc21,24*,-5,0,4,-6,0
CC(=O)c1ccc(OCC(=O)NCCC2=CCCCC2)cc1,-2,-6,1,24*,-3,-19
N=C(N)SCc1ncccc1O,-19,12,0,4,20,-14
COc1ccc(C(=O)C[n+]2ccccc2/C=N/O)cc1,9,-10,0,-21,-7,16
O=C(c1ccco1)N1N=C(c2ccccc2O)CC1c1cccs1 (stereo not given),-6,-4,1,-8,17,17
Cc1cccc2c1NC(=O)C21OCC(CO)([N+](=O)[O-])CO1 (stereo not given),6,0,1,13,-6,-9
CC1CCN(CCCCOc2cccc(C(C)C)c2)CC1,10,-5,1,-31,-24,70*
COc1ccccc1Nc1nc2ccc(C)cc2cc1C#N,25*,0,0,-2,-6,2
c1ccc(CCNc2ccnc3cc4ccccc4cc23)cc1,13,-3,9,-21,-2,42*
Cc1onc(-c2ccccc2)c1C(=O)NNC(=S)NC(=O)c1ccc(Cl)cc1Cl,1,90*,26*,-28,-12,16
C[C@@H]1CN(Cc2nc(-c3cnccn3)no2)C[C@H](C)O1,-1,-3,24*,-1,11,10
CCc1nc2c(OCc3ccc(C#N)cc3)cccn2c1N(C)C(=O)c1cccs1,2,-9,0,3,-11,-7
CN(CC1CCCN(CCc2ccc(Cl)cc2)C1)C(=O)c1ccco1 (stereo not given),-11,-6,-1,-16,15,35*
Cn1c(-c2ccncc2)nc2ccccc21,-6,-5,0,3,1,-5
C[N+](C)(C)CC/C=C1/c2ccccc2CSc2ccccc21,-12,-5,0,-24,13,96*
Cc1cccc(OCCCn2c(=O)sc3ccccc32)c1,-4,-5,0,-3,3,14
SMILES,CHO-K1 Ca antag,M1 ag,CHO-K1 Ca ag,CHRM1 PAM,CHO-K1 Ca PAM,M1 antag
CN1CCN(c2ncnc3c2ncn3[C@H]2CN(C)C[C@@H](CO)O2)CC1,-6,-4,1,8,6,-11
Cn1c(N)nc(N)c(NC=O)c1=O,2,-2,0,2,11,-4
CCc1ccc(OC)c(S(=O)(=O)NCc2cccs2)c1,-21,6,0,23,2,-18
Cn1c(CCN2CCN(c3ccccn3)CC2)nc2cc(NC(=O)COc3ccccc3)ccc21,-20,0,9,-24,11,58*
Cc1c(NC(=O)c2cc(Br)ccc2Cl)cccc1-n1cnnn1,-6,-2,0,8,-3,-8
Cc1cc(NC(=O)CSCC(=O)NCc2cccc(C(F)(F)F)c2)no1,-13,-1,1,2,24,-12
CC(=O)NCCc1ccc(C(=O)COC(=O)c2cc(C)oc2C)cc1,-14,-2,1,0,12,-6
O=C(NCc1ccccc1Cl)[C@H]1CCCN1C(=O)[C@H]1CCCN1C(=O)c1cccc2ccccc12,0,.,16*,.,3,.
CS(=O)(=O)N1CCc2cc(S(=O)(=O)Nc3ccc4c(c3)OCCO4)ccc21,-1,3,15,-24,3,33*
CCc1ccc(CN(C)C(=O)c2cc(COc3cccc4cnccc34)on2)cc1,25*,-1,10,-12,-18,42
CC(C)CCC(CCN1CCOCC1)c1ccc2c(c1)OCO2 (stereo not given),-2,-6,0,-10,5,11
Cn1ncc(Oc2ccc([N+](=O)[O-])cc2)c(Cl)c1=O,7,-3,15*,6,3,-2
COC(=O)C1=C(C)NC(C)=C(C(=O)OC)C1c1ccc(-c2cccc([N+](=O)[O-])c2)o1,12,-1,1,12,1,-19
Cc1ccc(NC(=O)Nc2nnc([C@@H]3C[C@H](O)[C@@H](CO)O3)s2)cc1,-6,-2,0,-2,1,-3
CC(=O)Nc1ccc(S(=O)(=O)N2CCN=C2SCc2ccc([N+](=O)[O-])cc2)cc1,14,6,17*,-4,-24,7
CC(=O)NNC(=O)C(O)(c1ccccc1)c1ccccc1,17,-2,3,3,0,-3
CCOc1cc(C)c(S(=O)(=O)Nc2ccc3cn[nH]c3c2)cc1C,23,6,9,-14,-3,32*
CCN(CC)S(=O)(=O)c1cc(NC(=O)NCCCl)ccc1C,-8,-3,0,3,7,2
O=C(O)C12CC3CC(C1)CC(n1ncc(N4CCN(c5ccccc5)CC4)c(Cl)c1=O)(C3)C2,18,-5,0,-9,-9,13
CCOC(=O)C1(C)CCCN(C(=O)c2ccc(-c3ccccc3)cc2)C1 (stereo not given),-2,-3,2,-1,0,3
O=C(C(Cc1ccccc1)n1cccc1)N1CCN(Cc2ccccc2)CC1 (stereo not given),10,-5,7,-31,15,92*
